# Rows were chosen to be rich in hits. Some 18% of all compounds tested hit in one or more screens of this group.
# IL-1B inflam inh – inhibitors of inflammasome signaling (IL-1 beta secretion) | THP-1 LPS/ATP IL-1B secretion, AlphaLISA, 16 h; hits give low values | activity change, % at 57.5 µM | actives 4.7% (n = 360,000) | AID 743279; in the data active means activity change below about -50%; inconclusive means mostly about -30% to -49%
#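 THP-1 cells pretreated 1 hr with compounds (up to 57.5 uM final), then stimulated with LPS (250 ng/mL final) plus ATP (1.25 mM final); secreted IL-1B measured by AlphaLISA after 16 hr, decreased signal indicating inhibition.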
# LDHA block – blocks human lactate dehydrogenase A; P00338; actives 0.15% (n = 480,000); purified LDHA, NADH/diaphorase-resazurin fluorescence; hits give low values; activity change, % (values are at about 110 or 230 µM); in the data active means activity change below about -30%; inconclusive means mostly about -25% to -30%;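 further: plate controls were DMSO wells for no effect and wells without enzyme for full effect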
#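 LDH5 2 nM; NADH 0.06 mM, pyruvate 0.2 mM; 200 mM Tris pH 7.4, EDTA, Tween-20; 5 min RT. Detection: diaphorase 0.133 mg/mL + resazurin 37 µM, fluorescence ex540/em590 at 0 and 20 min; normalized to enzyme-free and DMSO wells.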
# TDP1 cell CPT – growth inhibition of DT40 Tdp1-/-;hTDP1 cells with camptothecin (screen for TDP1 inhibitors) | Potency, µM (titrated, usually from 46.2 µM), inactives show at the highest dose activity change, negative = growth inhibition, usual class: inhibitors | actives 12% (n = 420,000) | chicken DT40 Tdp1-/-;hTDP1 cells + 20 nM CPT, ATP luminescence, 48 h | AID 686979; further: potency means the concentration at half of the fitted maximal effect; nearly all actives have a fitted effect of over 55% in size
#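 Chicken DT40 Tdp1-/- cells stably complemented with human TDP1 were seeded at 400 cells/well in medium containing 20 nM camptothecin, exposed to pin-transferred compounds, and grown at 37 °C for at least 48 hr. Viability was read as ATP luminescence.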
# Gal4-VP16 FLuc – Gal4-VP16 reporter inhibition counter-screen; Drosophila S2 Gal4-VP16 UAS-luciferase, luminescence, 20 h; Potency, µM (doses to about 53.6 µM), for inactives: at the top dose activity, negative = inhibition, hits mostly inhibitors; actives 3.5% (n = 310,000); AID 2546;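 further: Gal4-VP16 expression switched on by copper sulfate through the metallothionein promoter; potency means the concentration at half of the fitted maximal effect; nearly all actives have a fitted effect of over 50% in size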
# TDP1 cell noCPT – qHTS for Inhibitors of human tyrosyl-DNA phosphodiesterase 1 (TDP1): qHTS in cells in absence of CPT; DT40 Tdp1-/- hTDP1 cells, no CPT, ATP luminescence, 48 h; Potency, µM (doses to about 46.2 µM), for inactives: top-dose activity change, negative = growth inhibition, most hits filed as inhibitors; actives 15% (n = 420,000); AID 686978, 2013; further: potency means the concentration at half of the fitted maximal effect; nearly all actives have a fitted effect of over 55% in size
#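 Compound effects on proliferation are scored in DT40 Tdp1-/-;hTDP1 cells in the absence of CPT. ATP levels (CellTiter-Glo luminescence) are recorded after a ≥48 hr, 37 °C incubation.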
# RORgamma inh – inhibitors of mouse ROR gamma transcriptional activity; actives 5.4% (n = 310,000); Drosophila S2 Gal4-RORgamma UAS-luciferase reporter, 20 h; P51450; Potency, µM (titrated, usually from 53.6 µM), inactives show at the highest dose activity change, negative = inhibition, actives largely listed as inhibitors; further: potency means the concentration at half of the fitted maximal effect; nearly all actives have a fitted effect of over 60% in size
# Target sequence (P51450 whole entry, looked up, the tested form may be a part): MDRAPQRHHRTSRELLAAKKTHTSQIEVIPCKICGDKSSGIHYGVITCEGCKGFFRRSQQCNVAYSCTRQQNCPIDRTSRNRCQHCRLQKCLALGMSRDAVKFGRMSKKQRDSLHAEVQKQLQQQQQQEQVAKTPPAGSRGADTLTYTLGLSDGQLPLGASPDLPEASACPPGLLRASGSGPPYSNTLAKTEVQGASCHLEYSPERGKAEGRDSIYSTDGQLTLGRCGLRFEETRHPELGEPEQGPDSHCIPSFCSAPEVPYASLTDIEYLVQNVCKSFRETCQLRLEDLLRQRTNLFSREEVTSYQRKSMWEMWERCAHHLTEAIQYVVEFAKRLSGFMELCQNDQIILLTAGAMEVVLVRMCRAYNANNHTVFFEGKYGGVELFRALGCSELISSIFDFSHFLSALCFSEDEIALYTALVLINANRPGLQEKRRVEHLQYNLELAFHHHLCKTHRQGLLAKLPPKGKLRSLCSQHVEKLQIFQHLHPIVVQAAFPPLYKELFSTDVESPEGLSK
#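 Stably transfected Drosophila Schneider cells are the test system, with ROR gamma fused to Gal4 and luciferase under UAS control; luminescence is read after 20 hr of 700 uM copper sulfate induction at ambient temperature.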
# Active calls of the source: *; u = inconclusive; x = no result shown; [ ] = remark or other dose. Unless noted, the call rests on the fitted dose curve; in most records, active means well fitted curve in the direction sought with a large enough effect; inconclusive means small, poorly fitted or top-dose-only effect, or another doubt; inactive means no such curve, though single readings can be large; an effect the other way counts as inactive or inconclusive. Unless noted, on the % scale 0 is the no-effect control and ±100 the full control effect.
SMILES,IL-1B inflam inh,LDHA block,TDP1 cell CPT,Gal4-VP16 FLuc,TDP1 cell noCPT,RORgamma inh
Cc1ccc(/C=C(/C#N)c2nc3ccccc3[nH]2)c(C)c1,x,2,x,x,x,x
Cc1cc2oc(C(=O)N(Cc3ccc(N(C)C)cc3)CC3CCCO3)c(C)c2cc1Cl (configuration not stated),x,3,u,x,18µM*,x
COC(=O)c1ccc(NS(=O)(=O)c2c(C)c(C)cc(C)c2C)c(C)c1,x,5,x,x,x,x
CN1OC[C@@H]2CN(Cc3cc(Cl)cc(Cl)c3)[C@H](c3cccc(Oc4ccccc4)c3)C[C@@H]21,u,5,u,x,u,x
CCC(C(=O)OCC(=O)Nc1ccc(Cl)c(S(=O)(=O)N(C)C)c1)c1ccccc1 (configuration not stated),11,4,u,-45%,u,10%[10 µM]
O=C(Cn1cc(C(=S)N2CCOCC2)c2ccccc21)N1CCOCC1,5,-13,-10%,1%,-19%,0%
COc1ccc(/C=C/C(=O)Nc2cccc(S(=O)(=O)NC3=NCCCCC3)c2)cc1,0,-12,u,-7%,23µM*,-8%
C=CCn1c(C(c2ccccc2)c2ccccc2)n[nH]c1=S,7,-5,-8%,7.9µM*,-9%,7.9µM*
CCOc1ccc2c(c1)cc(C(=O)NCCOc1ccccc1)n2C,x,-4,x,x,x,x
O=C(COc1cccc(C(F)(F)F)c1)Nc1ccc(S(=O)(=O)N2CCCCC2)cc1,u,-10,u,x,26µM*,x
CCOC(=O)c1c(-c2ccc(C)cc2)csc1NC(=O)/C(C#N)=C/c1ccc(O)c(OC)c1,-22,-8,u,-18%,15µM*,32%
CN1CCN(c2oc(-c3ccccc3F)nc2S(=O)(=O)c2ccc3c(c2)OCCO3)CC1,x,0,x,x,x,x
CCOc1ccc2nc(N3C(=O)CNC3=S)sc2c1,-97*,-7,16µM*,2.8µM*,6.5µM*,1µM*
CC1=C(C)CS(=O)N(S(=O)(=O)c2ccc(Cl)cc2)C1 (configuration not stated),-93*,-3,3.7µM*,6.3µM*,2.3µM*,u
CCc1ccc(Nc2ncnc3c2cnn3-c2cc(Cl)ccc2C)cc1,x,0,u,x,-81%,x
CCCOc1ccc(C2c3c(-c4ccccc4O)n[nH]c3C(=O)N2CCCOCC)cc1OCC (configuration not stated),x,3,23µM*,x,u,x
COc1ccc2nc(SCC(=O)NCc3ccccc3)[nH]c2c1,36,3,-4%,7%,1%,u
N#Cc1ccc(S(=O)(=O)N2CCN(c3ncccn3)CC2)cc1,-5,-6,-2%,-5%,-9%,16%
C=CC[C@H](CC(=O)OC(C)(C)C)C(=O)OC[C@@H]1CCCN1C(=O)[C@@H](CC=C)CC(=O)N[C@H](CO)Cc1ccccc1,-1,5,16µM*,x,u,x
Cc1ccc(CC(=O)Nc2nc3ccccc3[nH]2)cc1C,7,-2,3.5µM*,-27%,1.8µM*,3.2µM*
C=CCn1cc(C(=O)N2CCc3ccccc3C2)c(=O)c2cc(S(=O)(=O)N(CC)CC)ccc21,-25,-7,u,-5%,18µM*,u
O=[N+]([O-])c1ccc(C[n+]2cc(-c3ccccc3)n3c2CCCCC3)cc1,-7,-2,u,8%,12µM*,-3%
Cn1c(=O)c(CCc2ccccc2)nc2cnc(N3CCNCC3)nc21,x,x,u,7%,9.2µM*,-10%
Cc1cc(C(=O)CSc2nnnn2-c2ccccc2)c(C)n1-c1ccc2c(c1)OCO2,9,3,23µM*,11µM*,13µM*,-35%
CC(/C=N/n1c(-c2cc(C)[nH]n2)n[nH]c1=S)=C\c1ccccc1,-12,0,u,u,u,8.9µM*
SMILES,IL-1B inflam inh,LDHA block,TDP1 cell CPT,Gal4-VP16 FLuc,TDP1 cell noCPT,RORgamma inh
Cn1c(CNc2ccc(Cl)cc2)nc2ccccc21,10,1,16µM*,u,u,u
O=c1oc2cc(O)ccc2cc1-c1nnc(Nc2ccccc2F)s1,x,-5,7%,x,-20%,x
O=C(Nc1ccccc1)N1CCN(c2nc(-c3ccccc3)ns2)CC1,-8,-6,23µM*,-2%,16µM*,21%
O=C(Nc1ccc(-c2nc3ccccc3[nH]2)cc1)c1ccc(Cl)c(Cl)c1,x,-5,x,x,x,x
Cc1ccc(NC(=O)c2nc(S(=O)(=O)Cc3ccccc3C)ncc2Cl)cc1C,-100*,-2,1.5µM*,5µM*,1.6µM*,u
O=C1C(=Cc2cn(-c3ccccc3)nc2-c2ccc(OCc3ccccc3)cc2)SC(=S)N1CCS(=O)(=O)O,34,-15,29µM*,x,u,x
C=CCn1c(NC(=O)c2ccccc2Cl)c(C#N)c2nc3ccccc3nc21,-60*,31,16µM*,u,21µM*,u
COCc1[nH]nc2c1C(c1ccsc1)C(C#N)=C(N)O2 (configuration not stated),-21,0,u,7%,-24%,0%
O=[N+]([O-])c1ccc(N2CCN(c3ccccc3Cl)CC2)cn1,-1,4,18µM*,u,21µM*,26%
Cc1cc(/C=N/NC(=O)c2cc3ccccc3o2)c(C)n1C,-23,-1,15µM*,u,23µM*,u
O=C(/C=C/c1ccc2c(c1)OCO2)c1ccc(O)cc1O,-95*,2,u,x,u,x
CCCn1c(SCC(=O)c2cc(C)n(-c3ccc4c(c3)OCO4)c2C)n[nH]c1=O,9,9,23µM*,u,6.5µM*,u
COc1ccc(-c2c(C#N)c(N)nc3c2CCCCCC3)cc1OC,3,-7,-12%,-8%,-18%,-16%
CC(C)(C)CC(=O)NCC(=O)C(C#N)c1ccc2ccccc2n1 (configuration not stated),x,5,x,x,x,x
CC(OC(=O)c1ccccc1NS(=O)(=O)c1cccc(N)c1)C(=O)N(C)Cc1ccccc1 (configuration not stated),-12,-8,u,-13%,23µM*,15%
Cc1cc(C)c(C(N)=O)c(SCC(=O)c2cc(C)c(C)cc2C)n1,12,-13,-27%,3%,-26%,-3%
COc1ccc(C(=O)NCCn2cc(SCC(=O)Nc3ccccc3)c3ccccc32)cc1OC,x,-5,u,x,u,x
CC(C)Cn1c(CN(C)Cc2ccccc2)nc2c1c(=O)n(C)c(=O)n2C,28,1,6.5µM*,-17%,7.3µM*,57%
N#Cc1ccc(-c2nc3ccc(Cl)cn3c2Cc2cccc(F)c2)cc1,0,-9,u,x,u,x
Oc1ccc2c(c1)Oc1ncn3nc(COc4ccccc4)nc3c1C2c1ccccc1 (configuration not stated),x,30,x,x,x,x
COc1ccc(N(CC(=O)NCCSCc2ccco2)S(=O)(=O)c2ccccc2)cc1Cl,-3,0,15µM*,u,21µM*,17%

# Screens from PubChem BioAssay.
